aSyn UTR act = Activators via SNCA 5'UTR binding, MLPCN; alpha-synuclein 5'UTR reporter, activators screen; activity score, % (tested at 7.5 µM), hits read low; AID 1814, 2009; actives 7.1% (n = 300,000); in the data active = activity score below about -60%
* marks the source's active call; other numbers are inactive results. The list is a sample of the results.

SMILES	aSyn UTR act
Cc1csc(NC(=O)c2ccco2)n1	-72.2*
CC(=Nc1ccc(Br)cc1)c1sc2ccccc2c1O	-125.0*
CC(=O)Nc1ccc(-c2csc(Nc3ccc(Cl)cn3)n2)cc1	-127.3*
C=CCn1c(=S)[nH]c2cc(-c3ccccc3)sc2c1=O	-76.9*
CC(C)c1ccc(N(CC(=O)NCCSC(C)(C)C)S(C)(=O)=O)cc1	-83.5*
CCOC(=O)c1ccc(N=NN(C)C)cc1	-155.6*
CC(=O)NC(CC(=O)Nc1ccc2c(c1)OCCO2)c1ccccc1 (stereo unspecified)	-76.5*
O=C(Nc1ccc(Cl)cc1Cl)c1cc2ccccc2o1	-110.2*
COc1ccc(NC(=O)c2coc3ccccc23)cc1OC	-122.0*
Cc1csc(SCc2nnc(-c3ccccc3Br)o2)n1	-88.0*
CNC(=O)/C(C#N)=C/c1ccc(OCCOc2ccccc2)cc1	-66.3*
OC(COc1ccc2cc(Br)ccc2c1)CN1CCCC1 (stereo unspecified)	-96.8*
Nc1c(-c2ccccc2)cnc2cc(-c3ccccc3)nn12	-121.1*
COC(=O)c1ccc(/C=N/Nc2nc(C)c(C)s2)cc1	-187.7*
[O-]/C(=C(\C(=S)Nc1ccc(SC(F)F)cc1)[n+]1cccc(CO)c1)c1ccc(Cl)s1	-70.6*
COc1ccc(C(O)(CC(C)C)C(CN2CCOCC2)c2ccccc2)cc1 (stereo unspecified)	66.0
Cc1ccc(CCNC(=O)NC(C)(C)C)cc1	-94.2*
CCn1c(-c2ccc(F)cc2)cnc1SCC(=O)N1CCc2ccccc21	-85.4*
COc1ccc(NC(=O)CN2CCC(C)CC2)c([N+](=O)[O-])c1	-68.5*
N#C/C(=C/c1ccc([N+](=O)[O-])cc1)C(=O)Nc1ccccc1O	-133.9*
C=CCOc1ccc2c(c1)C(=NO)c1cc(OCC=C)ccc1-2	-94.0*
CCN=c1scc(-c2ccc(F)cc2)n1/N=C/c1ccccn1	-73.0*
O=C(Cn1cc(C(=O)C2CC2)c2ccccc21)NCc1ccccc1	-81.4*
Cc1ccc(-n2ncc3ccccc3c2=O)cc1Cl	-143.1*
CN(/N=C/c1cc([N+](=O)[O-])ccc1O)c1ccccc1	-158.8*
SMILES	aSyn UTR act
N#Cc1cc2cc3c(cc2nc1SCC(=O)N1CCOCC1)OCCO3	109.6
COc1cc(NC(=S)N2CCOCC2)c(OC)cc1Cl	-211.2*
O=C(OCn1ncc(Cl)c(Cl)c1=O)c1ccc(C(F)(F)F)cc1	-117.3*
O=C(Nc1ncc2c(n1)CC(c1ccco1)CC2=O)c1ccccc1 (stereo unspecified)	-71.9*
C(=C\c1nccc2c1[nH]c1ccccc12)/c1ccccc1	-84.4*
O=C(NC(CSCc1ccccc1)C(=O)N/N=C/c1ccc(O)cc1O)c1ccc([N+](=O)[O-])cc1 (stereo unspecified)	83.7
Cc1nn(-c2cccc(C(F)(F)F)c2)c(Cl)c1/C=N/Nc1cccc(C(=O)O)c1	-108.2*
CCOC(=O)c1ccc(NC(=O)N2CCc3ccccc32)cc1	-189.2*
CN(C)c1ccc(/C=C(\C#N)C(=O)NCc2ccco2)cc1	-102.0*
COc1cc(/C=C(/C#N)C(=O)Nc2ccccc2)c(Br)cc1OCc1ccc(C(=O)O)cc1	-66.8*
COc1ccc(OC)c(NC(=O)/C=C/c2ccccc2[N+](=O)[O-])c1	-83.7*
CCCC(=O)Nc1nnc(/C=C/c2ccccc2)s1	-99.0*
O=C(CCCc1ccccc1)Nc1ccc(Br)cc1F	-71.4*
COc1ccc(-c2nc3c4ccccc4[nH]c(=O)n3n2)cc1	-82.4*
COc1ccccc1/C=C/c1nc2ccccc2c(=O)o1	-106.9*
COCCCOc1ccnc(CS(=O)c2nc3ccccc3[nH]2)c1C (stereo unspecified)	-111.3*
COc1ccc2[nH]cc(C(=O)NCCc3ccccc3)c(=O)c2c1	-70.8*
Cc1ccc(NC(=O)COC(=O)COc2ccc(Cl)cc2C)c([N+](=O)[O-])c1	-65.4*
CCc1ccc(NC(=O)C(=S)NC2CCCCC2)cc1	-177.5*
COc1ccc(/C=C/c2nc3ccccc3c(=O)o2)cc1	101.5
CCOC(=O)C1CCN(C(=O)CNC(=O)c2nn(-c3ccc(OC)c(Cl)c3)c(=O)c3ccccc23)CC1	-70.1*
O=C(Nc1cccc(Cl)c1Cl)c1ccc(-c2ccccc2)cc1	-158.8*
c1ccc(-c2nnsc2Sc2ccccn2)cc1	-90.6*
COc1ccc(-c2nc(-c3ccc(NC(=O)c4ccc(Br)o4)cc3)no2)cc1OC	-136.4*
c1csc(-c2cnc3ccccc3n2)c1	-108.4*
SMILES	aSyn UTR act
O=C(Nc1cccc(NC(=O)c2cccs2)c1)c1ccc([N+](=O)[O-])o1	-69.0*
O=C(Nc1ccc(Br)cc1)N1CCCCC1	-62.7*
CC(C)(C)c1csc(NC(=O)Nc2ccccc2)n1	-140.9*
O=c1c(-c2nc3ccccc3s2)cccn1Cc1ccccc1	-86.8*
Cc1cccc(N=Nc2cnc(N)s2)c1	-109.1*
O=c1c2c(nc3c(-c4ccc(Cl)cc4)c[nH]n13)CCCC2	66.0
CC(=O)c1sc(Nc2nc3cc4c(cc3s2)OCO4)nc1C	-178.3*
COC(=O)c1cc(NC(=O)c2c(Cl)nc3sccn23)cc(C(=O)OC)c1	79.5
Cc1cccnc1CN1CCN(C(=O)CCc2nnc(CCc3ccccc3)o2)CC1	-72.0*
N#CCCN1CCN(C(=S)c2ccc(-c3ccc(Cl)cc3)o2)CC1	-88.0*
O=C(NNC(=O)c1ccccc1F)c1cccc(-n2cccc2)c1	-73.9*
CCN1CCN(Cc2ccc(NC(=O)c3ccc(C)c(/C=C/c4cnc(Nc5cc(N6CCNCC6)nc(C)n5)cn4)c3)cc2C(F)(F)F)CC1	110.2
O=C(N/N=C/c1cc([N+](=O)[O-])ccc1O)c1cccc(NC(=O)c2cccc(Cl)c2)c1	60.4
CN1CCc2c(sc3c2C(=O)NC(c2cccs2)N3)C1 (stereo unspecified)	-102.8*
CCOC(=O)c1[nH]c(C)c(C(=O)N2CCc3ccccc32)c1C	89.7
CCOC(=O)c1c(C)c(C(=O)Nc2ccc(N(C)C)cc2)c(C)n1CC	-82.0*
CC(C)(C)C(=O)NC(=S)Nc1ccccc1F	-72.4*
COc1ccc(/C=C/C(=O)Nc2ccc(-n3nncc3-c3ccc(OC)c(OC)c3)cc2)cc1OC	59.0
O=C(CSc1nc2ccccc2o1)Nc1ccc(N2CCOCC2)c(Cl)c1	-164.9*
O=C(N/N=C/C(Br)=C/c1ccccc1)c1cc(-c2ccco2)[nH]n1	-62.1*
CC(C)c1ccc(NC(=O)Nc2cnccn2)cc1	-211.5*
COc1ccc(C(=O)/C=C/c2ccc(F)cc2)c(OC(=O)c2ccc([N+](=O)[O-])cc2)c1	-122.1*
COc1cccc2oc3ccc(C#Cc4ccccn4)cc3c(=O)c12	-71.0*
COc1ccc(N2CCc3c(C)nc4c(OC)cccc4c32)cc1	89.1
Nc1cc(-c2ccccc2)ccc1O	-117.7*
SMILES	aSyn UTR act
CC1CCCCN1C(=S)NCCc1ccccc1 (stereo unspecified)	-93.0*
COc1ccc(-c2cc(C(=O)N3CCCCCC3)no2)cc1OC	-123.6*
Nc1ncn([C@H]2C[C@H](O)[C@@H](CO)O2)c(=O)n1	-924.7*
Oc1ccccc1C=Nc1ccccc1-c1nc2ccccc2[nH]1	-123.0*
CC(C)(C)c1ccc(-c2noc(CCC(=O)NCc3ccco3)n2)cc1	77.3
CN1/C(=C/C(=O)c2ccc(Cl)cc2)Sc2cc3c(cc21)OCO3	-160.1*
Cc1cccc(N2CCN(C(=O)c3c(-c4ccccc4)noc3C)CC2)c1C	64.6
O=c1c(-c2cc3ccccc3o2)[n+]([O-])c2ccccc2n1OCc1ccccn1	-174.1*
COc1ccc(NC(=O)c2ccccc2F)cc1Cl	-156.2*
CN(C)S(=O)(=O)c1ccc(NC(=O)c2ccccn2)cc1	-78.9*
C#CCN(C)CCCOc1ccc(Cl)cc1Cl	-79.0*
COc1ccc(-c2nc3ccccn3c2CN2CCN(c3ccccc3F)CC2)cc1	-76.3*
COc1ccc(-c2nc(C3CCCCC3)no2)cc1OC	-162.2*
COc1cccc(C(=O)N=c2sc3cc(S(C)(=O)=O)ccc3n2C)c1	-127.2*
COc1cc(/C=N/NC(=O)c2ccccc2O)ccc1OCC(=O)Nc1ccccc1	-140.0*
c1ccc(-c2cc(N3CCCCC3)ncn2)cc1	-134.8*

Source: PubChem
